Results filed as inconclusive are left out. Calls of active or inactive are those of the source. The calls were made as follows: active = hit-call score of the fitted dose curve at least 0.9, where 1 is the maximum; inconclusive = response in the unintended direction; inactive = score below 0.9.
Target: Oxysterols receptor LXR-alpha (Homo sapiens) (UniProt Q13133)
Test: ATG_LXRa_TRANS: Attagene TRANS-FACTORIAL HepG2 Assay for human Liver X Receptor alpha (LXRa) (AID 2282980)
Conditions: HepG2 Attagene TRANS reporter, LXRa transactivation
How it was run: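 Read-out: reporter transcript levels by RT-PCR plus capillary electrophoresis, fluorescence intensity. Transiently transfected HepG2, exogenous NR-GAL4 chimera, GAL4-UAS reporters; 24 h compound exposure. Activity = increase over DMSO negative control.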

Oxysterols receptor LXR-alpha (Homo sapiens), sequence (Q13133 whole entry, looked up): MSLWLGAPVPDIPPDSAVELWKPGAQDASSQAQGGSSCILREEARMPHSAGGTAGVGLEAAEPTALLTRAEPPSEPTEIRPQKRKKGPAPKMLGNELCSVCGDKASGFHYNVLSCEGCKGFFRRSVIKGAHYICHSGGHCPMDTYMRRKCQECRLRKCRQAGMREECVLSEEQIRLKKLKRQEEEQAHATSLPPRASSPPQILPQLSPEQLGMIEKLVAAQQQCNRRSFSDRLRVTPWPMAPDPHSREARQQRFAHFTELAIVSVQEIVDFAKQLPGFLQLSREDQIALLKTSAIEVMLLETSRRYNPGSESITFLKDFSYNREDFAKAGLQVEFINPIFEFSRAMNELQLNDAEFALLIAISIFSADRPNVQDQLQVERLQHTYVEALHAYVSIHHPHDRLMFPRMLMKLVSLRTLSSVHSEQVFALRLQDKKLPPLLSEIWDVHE

SMILES | AC50 | outcome
Cc1ccc(O)cn1 | 25.4 µM (active) | 
C[Si](C)O[Si](C)C |  | inactive
CC1CCCCC1 |  | inactive
CCC(Cc1c(I)cc(I)c(N)c1I)C(=O)O (stereo not given) |  | inactive
NCC(F)(F)C(F)(F)C(F)(F)C(F)(F)C(F)(F)C(F)(F)C(F)(F)C(F)(F)F |  | inactive
CCN(CC)c1ccc(C=O)c(O)c1 |  | inactive
O=C(Cl)c1ccc(Cl)cc1Cl |  | inactive
O=C(O)CCC(F)(F)C(F)(F)C(F)(F)C(F)(F)C(F)(F)C(F)(F)C(F)(F)F |  | inactive
CC(C)(C)c1cc(CCC(=O)NCCCCCCNC(=O)CCc2cc(C(C)(C)C)c(O)c(C(C)(C)C)c2)cc(C(C)(C)C)c1O |  | inactive
CCc1ccc(C)nc1 |  | inactive
CN(C)C(C)(C)CO |  | inactive
O=S(=O)(O)CCC(F)(F)C(F)(F)C(F)(F)C(F)(F)C(F)(F)C(F)(F)C(F)(F)C(F)(F)F |  | inactive
Cc1cc(O)c(C(C)(C)C)cc1C(C)(C)C | 2.99 µM (active) | 
O=C(O)C(F)(F)C(F)(F)C(F)(F)C(F)(F)C(F)(F)C(F)(F)C(F)F |  | inactive
CCOCOCC |  | inactive

SMILES | AC50 | outcome
OCC(F)(F)C(F)(F)C(F)(F)C(F)(F)C(F)(F)C(F)(F)CO |  | inactive
O=C1c2ccccc2C(=O)c2c(Cl)cccc21 |  | inactive
CC1=CCC2C(=O)OC(=O)C2C1 (stereo not given) |  | inactive
NC(=O)C(F)(F)C(F)(F)C(F)(F)C(F)(F)C(F)(F)C(F)(F)C(F)(F)F |  | inactive
O=C1C=CC(=O)N1c1ccc(Cc2ccc(N3C(=O)C=CC3=O)cc2)cc1 |  | inactive
NS(=O)(=O)C(F)(F)C(F)(F)C(F)(F)C(F)(F)C(F)(F)C(F)(F)F |  | inactive
CCN(CC)c1ccc(N=Nc2ccccc2)cc1 |  | inactive
CCCCCCCCCCCCCC[P+](CCCC)(CCCC)CCCC |  | inactive
O=C(O)C(F)(F)C(F)(F)C(F)(F)OC(F)(C(F)(F)F)C(F)(F)F |  | inactive
CC(C)C(=O)OCc1ccccc1 |  | inactive
CCCCCCCCCCCCC[N+](C)(C)Cc1ccccc1 |  | inactive
C=CC(=O)OCC(F)(F)C(F)(F)C(F)(F)C(F)(F)C(F)(F)C(F)(F)C(F)(F)C(F)F |  | inactive
CCc1cccc(C)c1N(C(=O)C(=O)O)C(C)COC (stereo not given) |  | inactive
CC(=O)C=O |  | inactive
O=C(c1ccccc1)c1ccc(O)cc1O |  | inactive

Target: Oxysterols receptor LXR-beta (Homo sapiens) (UniProt P55055)
Sequence (P55055 whole entry, looked up): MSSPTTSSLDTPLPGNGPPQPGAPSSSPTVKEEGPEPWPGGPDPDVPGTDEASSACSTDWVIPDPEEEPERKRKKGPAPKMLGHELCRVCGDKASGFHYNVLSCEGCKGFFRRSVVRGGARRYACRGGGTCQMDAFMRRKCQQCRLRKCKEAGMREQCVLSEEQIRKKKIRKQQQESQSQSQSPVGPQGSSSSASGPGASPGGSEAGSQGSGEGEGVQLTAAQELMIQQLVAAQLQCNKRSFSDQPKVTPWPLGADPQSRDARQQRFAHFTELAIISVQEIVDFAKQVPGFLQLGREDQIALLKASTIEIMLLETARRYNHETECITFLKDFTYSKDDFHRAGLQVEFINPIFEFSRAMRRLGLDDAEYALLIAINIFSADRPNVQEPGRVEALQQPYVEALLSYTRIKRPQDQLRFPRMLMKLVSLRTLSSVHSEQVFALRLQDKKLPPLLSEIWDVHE
Test: ATG_LXRb_TRANS: Attagene TRANS-FACTORIAL HepG2 Assay for human Liver X Receptor beta (LXRb) (AID 2282981)
Conditions: HepG2 Attagene TRANS GAL4-LXRb reporter, mRNA
How it was run: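 Readout: fluorescent reporter mRNA fragments resolved by capillary electrophoresis after RT-PCR. System: transiently transfected human HepG2, exogenous LXRb-Gal4 chimera driving GAL4-UAS reporter, 24 h dosing. Activity fitted upward against DMSO baseline.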

SMILES | outcome | AC50
C[Si](C)O[Si](C)C | inactive | 
F[Si-2](F)(F)(F)(F)F | inactive | 
CCOC(OCC)OCC | inactive | 
COc1ccccc1C=O | inactive | 
CC1CCCCC1 | inactive | 
CCC(Cc1c(I)cc(I)c(N)c1I)C(=O)O (stereo not given) | inactive | 
CC(C)(C)c1cc(CCC(=O)NCCCCCCNC(=O)CCc2cc(C(C)(C)C)c(O)c(C(C)(C)C)c2)cc(C(C)(C)C)c1O | inactive | 
CN(C)C(C)(C)CO | inactive | 
Cc1cc(O)c(C(C)(C)C)cc1C(C)(C)C |  | 4.8 µM (active)
O=C(O)C(F)(F)C(F)(F)C(F)(F)C(F)(F)C(F)(F)C(F)(F)C(F)F | inactive | 
CCOCOCC | inactive | 
CCCCCCCCCCCC(=O)Cl | inactive | 
OCC(F)(F)C(F)(F)C(F)(F)C(F)(F)C(F)(F)C(F)(F)CO | inactive | 
O=C1c2ccccc2C(=O)c2c(Cl)cccc21 | inactive | 
NS(=O)(=O)C(F)(F)C(F)(F)C(F)(F)C(F)(F)C(F)(F)C(F)(F)F | inactive | 
CCN(CC)c1ccc(N=Nc2ccccc2)cc1 | inactive | 
C=CCOC(=O)CC(C)C | inactive | 
CCCCCCCCCCCCCC[P+](CCCC)(CCCC)CCCC | inactive | 
CCCCCCCCCCCCC[N+](C)(C)Cc1ccccc1 | inactive | 
FC(F)(F)C(F)(F)C(F)(F)C(F)(F)C(F)(F)C(F)(F)CC[Si](Cl)(Cl)Cl | inactive | 
C=CC(=O)OCC(F)(F)C(F)(F)C(F)(F)C(F)(F)C(F)(F)C(F)(F)C(F)(F)C(F)F | inactive | 
O=C(c1ccccc1)c1ccc(O)cc1O | inactive | 

Target: Hepatocyte nuclear factor 4-alpha (Homo sapiens) (UniProt P41235)
Sequence (P41235 whole entry, looked up): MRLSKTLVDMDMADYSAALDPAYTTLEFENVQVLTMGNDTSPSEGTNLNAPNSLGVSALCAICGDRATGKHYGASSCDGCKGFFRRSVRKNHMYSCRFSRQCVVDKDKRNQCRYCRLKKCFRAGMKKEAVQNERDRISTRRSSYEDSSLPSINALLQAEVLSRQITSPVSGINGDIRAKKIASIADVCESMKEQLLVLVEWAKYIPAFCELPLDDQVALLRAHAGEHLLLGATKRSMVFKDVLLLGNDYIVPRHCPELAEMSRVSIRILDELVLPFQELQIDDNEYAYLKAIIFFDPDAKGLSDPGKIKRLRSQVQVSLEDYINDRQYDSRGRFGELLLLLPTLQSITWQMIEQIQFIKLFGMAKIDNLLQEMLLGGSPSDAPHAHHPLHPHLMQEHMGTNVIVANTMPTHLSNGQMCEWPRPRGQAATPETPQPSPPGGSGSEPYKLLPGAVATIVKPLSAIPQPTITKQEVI
Test: ATG_HNF4a_TRANS: Attagene TRANS-FACTORIAL HepG2 Assay for human Hepatocyte Nuclear Factor 4 alpha (HNF4a) (AID 2282982)
Conditions: HepG2 HNF4a transactivation reporter, mRNA readout
How it was run: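 Transient MRTU transfection of HepG2, 24 h dosing. Readout: reporter mRNA via RT-PCR + capillary electrophoresis, fluorescence; activity fit upward relative to DMSO control.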

SMILES | outcome
Cc1ccc(O)cn1 | inactive
F[Si-2](F)(F)(F)(F)F | inactive
CCOC(OCC)OCC | inactive
O=C(Cl)c1ccc(Cl)cc1Cl | inactive
CC(C)(C)c1cc(CCC(=O)NCCCCCCNC(=O)CCc2cc(C(C)(C)C)c(O)c(C(C)(C)C)c2)cc(C(C)(C)C)c1O | inactive
CCc1ccc(C)nc1 | inactive
CN(C)C(C)(C)CO | inactive
CCCCCCCCCCCC(=O)Cl | inactive
O=C1C=CC(=O)N1c1ccc(Cc2ccc(N3C(=O)C=CC3=O)cc2)cc1 | inactive
NS(=O)(=O)C(F)(F)C(F)(F)C(F)(F)C(F)(F)C(F)(F)C(F)(F)F | inactive
CCN(CC)c1ccc(N=Nc2ccccc2)cc1 | inactive
O=C(c1ccccc1)c1ccc(O)cc1O | inactive

System: not listed separately
Test: ATG_M_06_TRANS: Attagene TRANS-FACTORIAL HepG2 Assay for M06 Transcription Factor (Internal Marker) (AID 2282983)
Conditions: HepG2 Attagene TRANS M06 internal marker reporter
How it was run: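 Read-out: fluorescent reporter cDNA fragments resolved by capillary electrophoresis after RT-PCR and HpaI cut. Source cells were HepG2 carrying transfected multi-reporter GAL4 constructs, dosed 24 h. Increase over DMSO control analysed.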

SMILES | outcome
F[Si-2](F)(F)(F)(F)F | inactive
CCOC(OCC)OCC | inactive
CC1CCCCC1 | inactive
CCC(Cc1c(I)cc(I)c(N)c1I)C(=O)O (stereo not given) | inactive
NCC(F)(F)C(F)(F)C(F)(F)C(F)(F)C(F)(F)C(F)(F)C(F)(F)C(F)(F)F | inactive
CCN(CC)c1ccc(C=O)c(O)c1 | inactive
O=C(Cl)c1ccc(Cl)cc1Cl | inactive
CC(C)(C)c1cc(CCC(=O)NCCCCCCNC(=O)CCc2cc(C(C)(C)C)c(O)c(C(C)(C)C)c2)cc(C(C)(C)C)c1O | inactive
CCc1ccc(C)nc1 | inactive
CN(C)C(C)(C)CO | inactive
Cc1cc(O)c(C(C)(C)C)cc1C(C)(C)C | inactive
O=C(O)C(F)(F)C(F)(F)C(F)(F)C(F)(F)C(F)(F)C(F)(F)C(F)F | inactive
CCCCCCCCCCCC(=O)Cl | inactive
OCC(F)(F)C(F)(F)C(F)(F)C(F)(F)C(F)(F)C(F)(F)CO | inactive
O=C1c2ccccc2C(=O)c2c(Cl)cccc21 | inactive
NC(=O)C(F)(F)C(F)(F)C(F)(F)C(F)(F)C(F)(F)C(F)(F)C(F)(F)F | inactive
NS(=O)(=O)C(F)(F)C(F)(F)C(F)(F)C(F)(F)C(F)(F)C(F)(F)F | inactive
C=CCOC(=O)CC(C)C | inactive
CCCCCCCCCCCCCC[P+](CCCC)(CCCC)CCCC | inactive
CCCCCCCCCCCCC[N+](C)(C)Cc1ccccc1 | inactive
FC(F)(F)C(F)(F)C(F)(F)C(F)(F)C(F)(F)C(F)(F)CC[Si](Cl)(Cl)Cl | inactive
C=CC(=O)OCC(F)(F)C(F)(F)C(F)(F)C(F)(F)C(F)(F)C(F)(F)C(F)(F)C(F)F | inactive
CC(=O)C=O | inactive
O=C(c1ccccc1)c1ccc(O)cc1O | inactive

From PubChem BioAssay (EPA / NIEHS)
